Compounds with a hit are over-represented: about 3.3% of the library has one in this group of screens.
Sm TGR block: blocks Schistosoma mansoni thioredoxin glutathione reductase | Q962Y6 | purified TGR, DTNB reduction, TNB absorbance 405 nm | Potency, µM (highest dose often 114 µM), inactives show at the top dose activity change, negative = inhibition, hits mostly inhibitors | 360,000 compounds, 3% hits | AID 485364; also: % is scaled to controls: 0 for no effect and ±100 for the full control effect; nearly all actives have a fitted effect of over 60% in size
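TGR 20 nM + NADPH 100 uM (dispensed conc.), cpd preinc 15 min RT; start with NADPH (500 uM addition) then DTNB (15 mM addition). Kinetic TNB absorbance, 405 nm filter. Four-parameter Hill fit across titration.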
AmpC no deterg: blocks E. coli AmpC beta-lactamase in detergent-free assay; P00811; AmpC nitrocefin hydrolysis, absorbance 480 nm, 0.0001% Triton; Potency, µM (titrated, usually from 57.1 µM), inactives show at the top dose activity change, negative = inhibition, most hits filed as inhibitors; 330,000 compounds, 0.52% hits; AID 485341;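 also: plate controls were no compound for no effect and no enzyme for full effect; nearly all actives have a fitted effect of over 20% in size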
Target sequence (P00811 whole entry, looked up): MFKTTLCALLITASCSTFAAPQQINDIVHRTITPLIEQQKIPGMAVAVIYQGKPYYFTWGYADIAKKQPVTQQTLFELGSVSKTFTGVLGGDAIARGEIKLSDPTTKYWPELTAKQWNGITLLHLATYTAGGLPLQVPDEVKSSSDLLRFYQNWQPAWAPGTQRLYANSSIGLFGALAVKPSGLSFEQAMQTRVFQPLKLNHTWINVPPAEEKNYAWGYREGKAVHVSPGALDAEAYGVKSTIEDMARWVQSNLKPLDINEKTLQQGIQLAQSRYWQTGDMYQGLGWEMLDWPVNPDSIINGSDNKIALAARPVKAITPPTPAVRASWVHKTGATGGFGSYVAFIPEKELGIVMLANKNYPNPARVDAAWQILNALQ
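20 mM phosphate pH 7.0 + 0.01% (detergent screen) or 0.0001% Triton X-100; 5.3 nM AmpC reagent; cpd preinc 15 min RT; nitrocefin (800 uM stock) to start; A480 q20 s × 4 min; Activity was normalised to no-enzyme and no-compound control wells.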
SARS PLpro yeast: blocks SARS-CoV papain-like protease in a yeast assay | S. cerevisiae expressing SARS-CoV PLpro, growth rescue | Potency, µM (series often up to 32.9 µM), for the others: top-dose activity, positive = growth rescue, most hits filed as activators | 330,000 compounds, 0.19% hits; calls by dose curve; also: 0% is about no effect; nearly all actives have a fitted effect of over 55% in size
TbPYK inhibitor: T. brucei pyruvate kinase inhibition. Potency, µM (series often up to 76.8 µM), for the others: at the top dose activity, negative = inhibition, usual class: inhibitors. 410,000 compounds, 0.12% hits. Q57TT1. TbPYK enzyme, Kinase-Glo Plus ATP luminescence, 45 min. AID 624173; also: % is scaled to controls: 0 for no effect and ±100 for the full control effect; nearly all actives have a fitted effect of over 50% in size
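T. brucei PYK with substrate was exposed to pin-transferred compounds across a concentration series, then started with 130 uM ADP (final). After 45 min at room temperature, Kinase-Glo Plus luminescence was read, normalized and curve-fitted.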
RE007 growth inh: less growth of the S. pombe RE007 Vpr strain | 360,000 compounds, 0.21% hits | S. pombe RE007 Vpr strain, BacTiter-Glo ATP luminescence, 24 h | Potency, µM (highest dose often 92.2 µM), for the others: at the top dose activity change, negative = less growth, usual class: inhibitors; active = well fitted falling curve with a large enough effect; inconclusive = small, poorly fitted or top-dose-only effect; inactive = no such curve, though single readings can be large or run the other way; also: % is scaled to controls: 0 for no effect and ±100 for the full control effect; nearly all actives have a fitted effect of over 50% in size
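Fission yeast RE007 carrying one integrated HIV-1 vpr copy, seeded at OD 0.01 in PMG+AL medium with 23 nL pinned compound. Grown 24 h at 30 degrees; viability read by BacTiter-Glo luminescence after 5 min.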
AmpC inh detg: inhibitors of E. coli AmpC beta-lactamase with detergent; P00811; AmpC hydrolysis of nitrocefin, absorbance 480 nm, 0.01% Triton; Potency, µM (titrated, usually from 114 µM), for the others: at the top dose activity change, negative = inhibition, hits mostly inhibitors; 370,000 compounds, 0.041% hits; AID 485294;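 also: 0% = no-compound wells and -100% = no-enzyme wells; nearly all actives have a fitted effect of over 25% in size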
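AmpC (5.3 nM in the dispensed reagent) in 20 mM phosphate pH 7.0 with 0.01% (detergent screen) or 0.0001% Triton X-100 was preincubated with compounds for 15 min at room temperature. Nitrocefin was then added from an 800 uM solution, and hydrolysis was followed at 480 nm.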
The depositor's hits bear a star; ? = inconclusive; · = no result given; [ ] = remark or other dose. Unless noted, calls follow the shape of the dose curve; as a rule, active = well fitted curve in the direction sought with a large enough effect; inconclusive = small, poorly fitted or top-dose-only effect, or another doubt; inactive = no such curve, though single readings can be large; an effect the other way counts as inactive or inconclusive. Potency is read from the fitted curve at half-maximal effect.

SMILES	Sm TGR block	AmpC no deterg	SARS PLpro yeast	TbPYK inhibitor	RE007 growth inh	AmpC inh detg
CCOc1ccc(NC(=O)c2oc3ccccc3c2NC(=O)C(C)(C)C)cc1	-5.3%	·	·	-7.0%	·	2.0%
O=C(/C(Br)=C/Nc1cc(Cl)ccc1Cl)C(F)(F)F	22.4µM*	-23.9%	6.5%	-8.2%	-22.0%	-10.4%
COc1ccc(CCNc2ncnc3onc(C)c23)c(OC)c1	1.7%	·	·	2.3%	·	6.3%
Cc1cccc(C(=O)Oc2ccc(/C=N/NC(=O)c3ccc(O)cc3)cc2)c1	6.1%	14.1µM*	2.0%	6.8%	34.2%	-2.2%
COc1cccc(N2C(=O)NC(=O)/C(=C/c3ccc4c(c3)Cc3ccccc3-4)C2=O)c1	?	-46.6%	2.4%	?	-26.0%	-12.7%
CCc1nn2c(=O)c(S(=O)(=O)Nc3ccc(OC)c(Cl)c3)c(C)nc2s1	-8.8%	·	·	-19.5%	·	-6.6%
Cc1c(O)c(=O)n(-c2ccccc2)n1C	11.2µM*	-4.6%	·	1.5%	-3.3%[18.4 µM]	6.8%
O=C(N/N=C\c1coc2ccccc2c1=O)c1ccco1	28.2µM*	-25.6%	0.0%	5.6%	4.4%	-12.4%
COc1ccc(C2C(C#N)=C(N)Oc3cc4c(cc32)OCO4)cc1 (stereo not given)	2.2%	-1.3%	-3.0%	3.9%	10.3%	-0.2%
O=C(NCC(c1ccco1)S(=O)(=O)c1cccs1)c1ccccc1 (stereo not given)	0.316µM*	·	·	1.9%	·	0.0%
CC(=O)N1CCc2cc(Br)cc(S(=O)(=O)N3CCN(c4cccc(C(F)(F)F)c4)CC3)c21	2.1%	·	·	0.9%	·	4.7%
O=C(CN1C(=O)COc2ccc(S(=O)(=O)N3CCCC3)cc21)N1CCN(c2ccc(F)cc2)CC1	-5.1%	·	·	5.6%	·	-7.8%
COCCn1c(C)cc(C(=O)CN2CCCCC2)c1C	-23.0%	13.9%	0.4%	0.2%	3.4%	-0.6%
Cc1ccc(N2CC(NC(=O)C(=O)c3c[nH]c4ccccc34)CC2=O)cc1 (stereo not given)	2.3%	·	·	-7.3%	·	0.7%
Clc1cccc(CSc2nnc(-c3ccccn3)n2Cc2ccco2)c1	39.8µM*	16.7%	-26.4%	-3.5%	4.3%	-15.0%
O=C1CC(c2ccc(O)c(O)c2)Oc2c1ccc(O)c2O (stereo not given)	56.2µM*	-46.3%	1.8%	-16.8%	4.3%	-4.8%
N#CCC(=O)Nc1sc2c(c1C(N)=O)CCCC2	-23.5%	-39.6%	10.9%	-3.3%	4.8%	-0.2%
Cc1cccc(N2CCN(CCNC(=O)Nc3ccc(Cl)cc3)CC2)c1C	-3.8%	·	·	-4.3%	·	6.4%
c1ccc(Cn2cnc3ccccc32)cc1	1.2%	-11.4%	-4.1%	3.2%	11.8%	?
C=C(C)C(=O)OC1(C(F)(F)F)Oc2cc(C)ccc2NC1=O (stereo not given)	39.8µM*	-10.8%	-35.4%	-0.5%	-9.7%	?
O=C(NCc1cccnc1)c1nn(-c2ccccc2F)nc1CO	-4.2%	·	·	3.3%	·	2.5%
Cc1ccc(C(c2ccc(C)o2)c2cccc([N+](=O)[O-])c2O)o1	?	-29.9%	-35.1%	-5.4%	1.2%	-5.5%
O=S(=O)(c1ccc(NC(=S)NC2CC2)cc1)N1CCOCC1	15.8µM*	-30.9%	-0.5%	-4.0%	2.6%	7.5%
O=C(CSc1cccc[n+]1[O-])c1cc(Cl)ccc1Cl	8.5%	-25.7%	-18.4%	2.5%	5.01µM*	3.8%
CC(=O)N1CCN(c2ccc(NC(=S)NC(=O)c3ccc(C)c([N+](=O)[O-])c3)cc2)CC1	11.2µM*	99.5%	-2.2%	-2.0%	-0.9%	-1.0%
SMILES	Sm TGR block	AmpC no deterg	SARS PLpro yeast	TbPYK inhibitor	RE007 growth inh	AmpC inh detg
Cc1cc2oc(C(=O)N(Cc3ccco3)C3CCS(=O)(=O)C3)cc(=O)c2cc1Cl (stereo not given)	50.1µM*	?	4.6%	-0.1%	-6.9%	-9.1%
N#C/C(=C\c1ccc(OC(=O)c2ccccn2)cc1)C(N)=O	39.8µM*	-13.5%	-31.0%	-5.1%	-10.0%	-3.7%
CC(=O)C[C@H]1[C@H](O[C@H]2[C@H](OC(C)C(=O)N[C@@H](C)C(=O)N[C@H](CCC(=O)N[C@@H](CCCCN)C(=O)N[C@H](C)C(=O)O)C(N)=O)[C@@H](NC(=O)O)C(O)O[C@@H]2CO)O[C@H](CO)[C@@H](O)[C@@H]1O (stereo not given in full)	·	·	·	-4.5%	·	·
COc1ccccc1N1CCN(C(=O)c2cnn(-c3ccc(F)cc3F)c2C2CCNCC2)CC1	6.5%	·	·	4.6%	·	-9.5%
COc1ccc(C2/C=C\CN(CC(C)(C)C)CC(=O)N2Cc2ccc(F)cc2)cc1 (stereo not given)	31.6µM*	110.8%	-7.4%	1.3%	-7.5%	0.4%
Cc1c(/C(O)=C2/C(=O)C(=O)N(CCN3CCOCC3)C2c2cccs2)cnn1-c1ccccc1 (stereo not given)	35.5µM*	0.3%	0.6%	-0.8%	5.9%	-0.2%
Cc1ccc(N2C(=O)/C(=C/c3ccc(CN(CCC#N)S(C)(=O)=O)o3)C(=O)NC2=S)cc1	2.82µM*	-27.3%	9.2%	?	1.4%	-10.0%
O=C(Nc1cccc2c(=O)cc(-c3nn[nH]n3)oc12)c1ccc(OCCCCc2ccccc2)cc1	·	·	·	0.0%	·	·
Cc1ccc(C2/C(=C(\O)c3cnn(-c4ccccc4)c3C)C(=O)C(=O)N2CCN(C)C)o1 (stereo not given)	6.7%	-12.0%	0.6%	-7.3%	10.8%	5.4%
Cc1cccc(NC(=O)c2ccc(-n3cccn3)c([N+](=O)[O-])c2)c1	39.8µM*	-24.8%	-1.1%	-8.0%	-21.0%	9.5%
CC(C)(C)c1ccc(C(=O)NCC(c2cccs2)S(=O)(=O)c2cccs2)cc1 (stereo not given)	35.5µM*	·	·	0.8%	·	11.4%
Cc1cc(=O)n2nc(N(C)CC(=O)NCc3ccc(Cl)cc3)sc2n1	-1.1%	·	·	3.5%	·	-6.3%
N#Cc1cc2c(=O)n3ccccc3nc2n(-c2nnc(SCc3ccc(F)cc3)s2)c1=O	5.0%	·	·	-16.6%	·	1.6%
O=[N+]([O-])c1c(Nc2ccc(O)cc2)cc(N2CCOCC2)c2nonc12	-7.6%	-28.7%	0.9%	3.1%	17.3%	?
Cc1nonc1C(=O)N/N=C/c1cccc(O)c1	11.2µM*	-10.5%	-15.2%	-26.4%	-22.8%	?
O=C(Nc1ccc(S(=O)(=O)Nc2ncccn2)cc1)C(F)(F)F	1.6%	-16.2%	5.01µM*	0.5%	7.8%	-6.2%
Cc1cc(C)nc(S/C=C/C(=O)c2ccc(F)cc2)n1	0.708µM*	-8.5%	0.1%	·	·	-1.6%
Cc1cc(F)ccc1S(=O)(=O)Nc1ccc2c(c1)CCCN2C(=O)c1cccs1	1.9%	·	·	-0.8%	·	3.3%
Nc1cc(Cl)c2nonc2c1[N+](=O)[O-]	1.41µM*	-15.4%	6.1%	1.3%	-18.2%	-9.8%

Screens as filed in PubChem.
